The results in this text go back to PubChem BioAssay AID2289 (National Center for Advancing Translational Sciences (NCATS), 2010).

Screen size: about 340,000 compounds; about 3,300 (0.97%) were called active. Inconclusive results (about 9%) are left out. Calls follow the shape of the dose curve; as a rule, active = well fitted inhibition curve with a large enough effect; inconclusive = small, poorly fitted or top-dose-only effect, or effect the other way; inactive = flat fitted curve, though single readings scatter. Some of the results follow.
Potency is read from the fitted curve at half-maximal effect.

A short description of this test: qHTS Assay for Modulators of miRNAs and/or Inhibitors of miR-21. Also: nearly all actives have a fitted effect of over 55% in size. Particulars: HeLa miR-21-FLuc reporter, luciferase luminescence, 48 h; actives lower the signal. In outline: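 Compounds were titrated across several concentrations (up to approximately 40 uM) and incubated 48 hours with HeLa miR-21-FLuc reporter cells (miR-21 target sequence downstream of FLuc, endogenous miR-21). Readout was firefly luciferase luminescence after lytic detection reagent.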
As to `O=c1c(-c2ccc(O)cc2)coc2cc(OC3OC(CO)C(O)C(O)C3O)cc(O)c12` (stereo not given), the Potency is 2610 nM (active). With `CCN1CCN(c2cc3c(nn2)Oc2ccccc2N3C)CC1`, the Potency is 7360 nM (active). `CC1CCN(c2ccc(NC(=O)c3ccc(Br)o3)cc2)CC1`: the Potency was 656 nM (active).

In the case of `CCC(=O)Nc1ccc(N2CCC(C)CC2)cc1`, the Potency is 18500 nM (active). Under `Nc1nc(CSc2ccccc2)nc(N2CCCCC2)n1` stands 6560 nM (active); under `Cc1ccccc1Nc1nc(N)nc(CSc2ccc(F)cc2)n1`, 1310 nM (active); under `Cc1c(Cl)cccc1Nc1nc(N)nc(CSc2ncccn2)n1`, 16500 nM (active). Regarding `Cc1ccccc1Nc1nc(N)nc(CSc2ccccc2)n1`, the Potency is 656 nM (active). For `CN1C(=O)/C(=C\c2cc(Br)cs2)c2ccccc21`, the Potency was 16500 nM (active).

Take `Cc1nn(-c2ccccc2)c(N)c1N=Nc1ccc2ccccc2c1`: the Potency is 4650 nM (active).

`Cc1nn(-c2ccccc2)c(N)c1N=Nc1cccnc1`: the Potency was 11700 nM (active). With `Cc1cccc(N=Nc2c(C)nn(-c3ccccc3)c2N)c1C`, the Potency was 7360 nM (active).

As for `Cc1snc2sc(C(=O)c3ccc(F)cc3)c(N)c12`, the Potency was 5210 nM (active). `Cc1cccc(C)c1OCC(=O)Nc1cccc(C(=O)O)c1`: the Potency is 1850 nM (active). Under `CC(=O)c1cccc(NC(=O)COC(=O)c2ccccc2C)c1` stands 5850 nM (active). As to `CC(C)C(=O)Nc1ccc(-c2csc(-c3ccccc3)n2)cc1`, the Potency is 2330 nM (active). The value for `O=C(Nc1ccccc1Cl)c1csc(-c2cccnc2)n1` was 13100 nM (active); that for `CC(C)C(=O)Nc1ccc(C(=O)c2ccccc2)cc1` was 7360 nM (active); that for `CC(=O)Nc1ccc(-c2csc(-c3cccnc3)n2)cc1` was 1170 nM (active).

Take `CC(C)C(=O)Nc1ccc(-c2nnc(-c3ccccc3)o2)cc1`: the Potency is 261 nM (active). Regarding `COC(=O)c1ccsc1NC(=O)CCc1ccccc1`, the Potency was 7360 nM (active). Regarding `COc1ccc(-c2csc(-c3cccnc3)n2)cc1C`, the Potency is 3690 nM (active). The value for `c1cncc(-c2nc(-c3ccc4c(c3)OCO4)cs2)c1` was 1650 nM (active); that for `COc1ccc2cc(-c3csc(-c4cccnc4)n3)ccc2c1` was 3290 nM (active). With `CN(C)c1ccc(N=Nc2ccc(S(N)(=O)=O)cc2)cc1`, the Potency is 1170 nM (active). Take `CC(=O)c1ccc(N=Nc2ccc(N(C)C)cc2)cc1`: the Potency was 293 nM (active). As to `O=C(c1cc(-c2ccc(Br)cc2)on1)N1CCOCC1`, the Potency was 585 nM (active). As to `O=C(c1cc(-c2ccc(Br)cc2)on1)N1CCCCCC1`, the Potency is 927 nM (active).

On to `c1ccc(-c2noc(-c3ccc4c(c3)OCO4)n2)cc1`, for which the Potency is 293 nM (active). On to `COc1cccc(-c2noc(-c3ccc4c(c3)OCO4)n2)c1`, for which the Potency is 261 nM (active).
